Assay [1] in a line: Nuclear factor erythroid 2-related factor 2/antioxidant responsive element (Nrf2/ARE) small molecule agonists: luciferase reporter gene qHTS assay in human keratinocytes (AID 1919969). Also: nearly all actives have a fitted effect of over 35% in size. Also: potency is read from the fitted curve at half-maximal effect. Background: Reporter assays use an easily measured gene product as a stand-in for the process of interest.
The target in assay [2] is Gonadotropin-releasing hormone receptor (Homo sapiens) (UniProt P30968). Put plainly: Human gonadotropin-releasing hormone receptor (GnRHR) small molecule agonists, calcium flux assay in GnRHR-HEK293 cells (AID 1920063). Also: nearly all actives have a fitted effect of over 35% in size. In outline:
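Compounds dissolved in DMSO are pin-transferred onto dye-loaded GnRHR-HEK293 cells, which were seeded 18 h before at 37 C/5% CO2. Calcium signal is read as fluorescence intensity at 1 s intervals for 3 min.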
Background: Calcium assays in cells follow changes in intracellular calcium, usually with a dye or a luminescent sensor.

The target of assay [3] is KiSS-1 receptor (Homo sapiens) (UniProt Q969F8). The experiment in a line: Human kisspeptin (KISS1R) small molecule agonists, calcium flux assay in KISS1R-HEK293 cells (AID 1920064; active = well fitted activation curve with a large enough effect in the repeat runs). In outline: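 Cell line: HEK293, stable human KISS1R. Dye loading 1 h at 37 C after 18 h culture. Read: kinetic fluorescence, 480/540 nm, 3 min at 1 s intervals.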
KiSS-1 receptor (Homo sapiens), sequence (Q969F8 whole entry, looked up): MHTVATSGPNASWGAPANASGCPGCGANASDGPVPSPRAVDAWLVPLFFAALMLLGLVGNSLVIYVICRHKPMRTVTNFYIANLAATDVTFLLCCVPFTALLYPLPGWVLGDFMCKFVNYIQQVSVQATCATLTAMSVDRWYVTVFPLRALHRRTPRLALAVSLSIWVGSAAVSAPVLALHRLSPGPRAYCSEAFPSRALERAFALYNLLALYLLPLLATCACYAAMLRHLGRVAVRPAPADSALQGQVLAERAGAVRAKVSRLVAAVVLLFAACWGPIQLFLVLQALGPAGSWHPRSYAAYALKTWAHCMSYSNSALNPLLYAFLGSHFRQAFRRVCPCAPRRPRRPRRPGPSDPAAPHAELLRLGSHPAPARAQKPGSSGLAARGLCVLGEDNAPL
The nature of assay [4]: G protein-coupled receptor (GPCR) small molecule agonists, calcium flux assay: HEK293 wild type cell line counter screen (AID 1920065). In outline: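 Tox21 10K compounds, 15 concentrations each in triplicate, pin-transferred in DMSO onto dye-loaded cells; kinetic read at 480/540 nm for 3 min, 1 s intervals.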
The nature of assay [5]: p53 small molecule agonists, cell-based qHTS assay with human liver microsomes (AID 1963577).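 Also: p53 response element beta-lactamase reporter cells with liver microsomes plus NADPH.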 The method, boiled down:
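Metabolically competent format: test substances, human liver microsomes and NADPH (both 0.5 mg/mL final) incubated with p53RE-bla cells 16 h at 37 C. Beta-lactamase reporter signal then quantified by fluorescence.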
Background: Quantitative high-throughput screening tests each substance at several concentrations.

Assay [6] is described as follows: p53 small molecule agonists, cell-based qHTS assay with rat liver microsomes (AID 1963578). In outline:
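Each plate received p53RE-bla cells, then compound, then rat liver microsomes and NADPH (both 0.5 mg/mL final). Plates were held 16 h at 37 C, and beta-lactamase activity was detected with LiveBLAzer over 2 h.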

A short description of assay [7]: p53 small molecule agonists, cell-based qHTS assay with rat liver microsomes: qHTS cell viability counter screen (AID 1963580). Also: nearly all actives have a fitted effect of over 45% in size. The method, boiled down:
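Cytotoxicity counter screen: intracellular ATP read by CellTiter-Glo luminescence in the p53 reporter wells. HCT-116 p53RE-bla cells were treated for 16 h at 37 C alongside rat liver microsomes and NADPH, each 0.5 mg/mL final.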

Assay [8] can be described thus: p53 small molecule agonists, cell-based qHTS assay: qHTS cell viability counter screen (AID 1963581). Also: nearly all actives have a fitted effect of over 45% in size. In outline:
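ATP content measured by luminescence in HCT-116 p53RE-bla cells treated 16 h at 37 C, same wells as the reporter screen.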

Assay [9] deals with 5-hydroxytryptamine receptor 2A (Homo sapiens) (UniProt P28223). Put plainly: 5-hydroxytryptamine receptor 2A (HTR2A) small molecule agonists, cell-based qHTS assay (AID 1963587). Also: nearly all actives have a fitted effect of over 30% in size. The method, boiled down:
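Kinetic calcium-flux fluorescence (2 min, 1 sec intervals) after compound addition in agonist mode. HTR2A-CHO cells were cultured 18 h, then dye-loaded 1 h at 37 C.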

Assay [10] addresses Muscarinic acetylcholine receptor M1 (Homo sapiens) (UniProt P11229). The experiment in a line: Cholinergic receptor muscarinic 1 (CHRM1) small molecule agonists, cell-based qHTS assay (AID 1963589). Also: nearly all actives have a fitted effect of over 35% in size. The method, boiled down: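 Homogeneous fluorescence calcium flux, agonist mode. Human M1-expressing CHO cells; compound dosed at 15 concentrations, three independent runs; signal sampled every 1 sec.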

Assay [11] deals with Beta-2 adrenergic receptor (Homo sapiens) (UniProt P07550). The experiment in a line: Adrenergic beta2 receptor (ADRB2) small molecule antagonists, cell-based qHTS assay (AID 1963592). Also: nearly all actives have a fitted effect of over 50% in size. Also: potency is read from the fitted curve at half-maximal effect. In outline:
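Assay format: CHO-ADRB2 cells, 18-20hr seeding at 37C/5% CO2, then compound plus 1nM isoproterenol agonist mix for 0.5hr RT. Homogeneous time-resolved fluorescence cAMP detection after 1hr, expressed as 665/615 nm ratio.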

Assay [12] deals with D(2) dopamine receptor (Homo sapiens) (UniProt P14416). The experiment in a line: Dopamine D2 receptor (DRD2) small molecule agonists, cell-based qHTS assay (AID 1963594). Also: nearly all actives have a fitted effect of over 35% in size. The method, boiled down:
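cAMP accumulation in DRD2-HEK293 cells measured by HTRF after 1 h detection; compounds added 10 min before NKH477 (200nM […]) forskolin-analogue stimulation, 30 min at room temperature, with Ro20-1724 present at 0.1 mM final.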

Assay [13] has the same target. Put plainly: Dopamine D2 receptor (DRD2) small molecule antagonists, cell-based qHTS assay (AID 1963595; active = well fitted inhibition curve with a large enough effect in the signal ratio in the repeat runs, with a control signal flat; the % refers to the signal ratio; also: potency is read from the fitted curve at half-maximal effect). In outline:
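Human DRD2 antagonist qHTS measuring cAMP by HTRF. The cells are exposed to compound for 10 min, then to NKH477 (200 nM) and quinpirole (12 nM) for 30 min at RT, with Ro20-1724 (0.1 mM) present throughout.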

Assay [14] in a line: p53 small molecule agonists, cell-based qHTS assay (AID 1963582; active = well fitted activation curve with a large enough effect in the signal ratio in the repeat runs, not every such curve was filed as active; the % refers to the signal ratio). In outline:
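16 h compound exposure (37 C) of p53 response element–bla cells, preceded by 5 h recovery at 37 C/5% CO2; read-out via LiveBLAzer B/G FRET substrate, 2 h RT, fluorescence intensity.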

The target in assay [15] is 5-hydroxytryptamine receptor 2A (Homo sapiens) (UniProt P28223). The experiment in a line: 5-hydroxytryptamine receptor 2A (HTR2A) small molecule antagonists, cell-based qHTS assay (AID 1963586). Also: nearly all actives have a fitted effect of over 45% in size. In outline: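 CHO cells stably expressing human HTR2A were plated for 18 h at 37 C, then loaded with calcium dye for 1 h. Compounds were preincubated 5 min at room temperature before DOI (4 nM solution) was added. Kinetic fluorescence was read for 3 min.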
5-hydroxytryptamine receptor 2A (Homo sapiens), sequence (P28223 whole entry, looked up): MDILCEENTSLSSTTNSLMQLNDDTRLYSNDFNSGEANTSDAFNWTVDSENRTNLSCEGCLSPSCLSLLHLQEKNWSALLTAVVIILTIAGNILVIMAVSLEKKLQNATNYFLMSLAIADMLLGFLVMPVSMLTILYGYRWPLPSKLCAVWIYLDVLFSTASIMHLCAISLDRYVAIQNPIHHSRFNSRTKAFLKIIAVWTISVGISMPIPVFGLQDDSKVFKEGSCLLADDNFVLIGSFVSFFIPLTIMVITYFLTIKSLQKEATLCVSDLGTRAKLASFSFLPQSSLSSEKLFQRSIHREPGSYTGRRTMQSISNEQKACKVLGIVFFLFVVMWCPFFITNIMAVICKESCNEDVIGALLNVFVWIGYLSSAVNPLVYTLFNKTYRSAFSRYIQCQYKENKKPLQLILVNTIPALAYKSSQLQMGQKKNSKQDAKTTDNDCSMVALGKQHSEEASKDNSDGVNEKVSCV

Assay [16] deals with Muscarinic acetylcholine receptor M1 (Homo sapiens) (UniProt P11229). The experiment in a line: Cholinergic receptor muscarinic 1 (CHRM1) small molecule antagonists, cell-based qHTS assay (AID 1963588). Also: nearly all actives have a fitted effect of over 40% in size. Also: potency is read from the fitted curve at half-maximal effect. In outline: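 Compounds were tested at 15 concentrations in three independent runs. Dye-loaded CHRM1-CHO cells were exposed 5 min at room temperature before stimulation by acetylcholine added at 50nM. Intracellular calcium was read kinetically on FDSS for 3 min.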
Muscarinic acetylcholine receptor M1 (Homo sapiens), sequence (P11229 whole entry, looked up): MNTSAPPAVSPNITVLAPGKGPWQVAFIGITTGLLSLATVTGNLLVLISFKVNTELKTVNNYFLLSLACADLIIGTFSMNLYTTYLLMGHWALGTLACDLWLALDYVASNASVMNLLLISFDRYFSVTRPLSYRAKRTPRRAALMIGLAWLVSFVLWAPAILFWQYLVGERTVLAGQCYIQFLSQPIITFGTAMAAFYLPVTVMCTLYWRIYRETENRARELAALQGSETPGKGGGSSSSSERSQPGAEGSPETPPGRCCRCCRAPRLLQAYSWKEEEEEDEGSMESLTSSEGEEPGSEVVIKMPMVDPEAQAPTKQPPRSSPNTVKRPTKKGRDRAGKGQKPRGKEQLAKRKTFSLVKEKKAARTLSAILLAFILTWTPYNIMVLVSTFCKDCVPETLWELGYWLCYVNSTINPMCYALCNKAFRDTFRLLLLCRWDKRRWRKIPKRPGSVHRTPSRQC

Assay [17] is described as follows: cAMP Responsive Elements (CRE) small molecule agonists, cell-based qHTS assay (AID 1963590). Also: potency is read from the fitted curve at half-maximal effect. In outline: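 HEK 293T cells stably bearing CRE-bla were plated at 2,000 cells per well and rested 18 h. Compounds, positive controls or DMSO were added for 3 h at 37 C. LiveBLAzer B/G substrate was then loaded for 2 h at room temperature.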
Assay [18] can be described thus: cAMP Responsive Elements (CRE) small molecule antagonists, cell-based qHTS assay (AID 1963591; active = well fitted inhibition curve with a large enough effect in the signal ratio in the repeat runs, not every such curve was filed as active; the % refers to the signal ratio). In outline:
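First, CRE-bla HEK293T cells settled 18 h at 37 C. Next, compound and 0.25 uM final NKH477 were applied for 3 h. Last, LiveBLAzer B/G substrate was loaded for 2 h at room temperature.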

Assay [19] concerns the target Beta-2 adrenergic receptor (Homo sapiens) (UniProt P07550). Put plainly: Adrenergic beta2 receptor (ADRB2) small molecule agonists, cell-based qHTS assay (AID 1963593).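 Also: CHO cells stably overexpressing human ADRB2.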 In outline:
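CHO cells stably over-expressing ADRB2 were plated overnight at 37C, then dosed with compounds plus a stimulation mix containing 100uM IBMX and 25uM Ro-20-1724 for 0.5hr at room temperature. cAMP was measured by HTRF competition, 1hr.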

SMILES strings stand for the structures. Values without a mark were called inactive. Records with an inconclusive call do not appear. Calls of active or inactive are those of the source. Unless noted, calls follow the shape of the full dose curve.

Gonadotropin-releasing hormone receptor (Homo sapiens), sequence (P30968 whole entry, looked up): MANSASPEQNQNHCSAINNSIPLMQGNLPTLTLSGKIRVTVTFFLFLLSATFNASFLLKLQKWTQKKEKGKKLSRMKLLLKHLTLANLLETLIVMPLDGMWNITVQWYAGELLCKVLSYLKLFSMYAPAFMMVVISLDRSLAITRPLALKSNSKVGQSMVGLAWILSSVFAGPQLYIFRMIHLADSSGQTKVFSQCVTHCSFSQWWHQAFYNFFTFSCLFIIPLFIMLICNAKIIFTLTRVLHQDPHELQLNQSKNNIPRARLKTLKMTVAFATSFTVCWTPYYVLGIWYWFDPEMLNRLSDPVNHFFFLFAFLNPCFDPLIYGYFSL
Beta-2 adrenergic receptor (Homo sapiens), sequence (P07550 whole entry, looked up): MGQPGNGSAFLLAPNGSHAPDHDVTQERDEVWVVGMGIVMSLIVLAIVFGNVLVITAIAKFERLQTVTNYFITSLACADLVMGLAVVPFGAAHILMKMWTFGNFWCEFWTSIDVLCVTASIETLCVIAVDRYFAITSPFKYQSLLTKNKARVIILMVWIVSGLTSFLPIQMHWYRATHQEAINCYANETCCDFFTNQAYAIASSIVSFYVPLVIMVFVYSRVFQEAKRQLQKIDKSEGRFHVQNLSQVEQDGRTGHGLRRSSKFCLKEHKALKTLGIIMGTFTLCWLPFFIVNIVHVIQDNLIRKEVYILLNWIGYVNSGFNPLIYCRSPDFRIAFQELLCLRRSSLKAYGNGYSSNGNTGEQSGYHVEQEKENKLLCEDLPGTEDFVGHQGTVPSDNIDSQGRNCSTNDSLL
D(2) dopamine receptor (Homo sapiens), sequence (P14416 whole entry, looked up): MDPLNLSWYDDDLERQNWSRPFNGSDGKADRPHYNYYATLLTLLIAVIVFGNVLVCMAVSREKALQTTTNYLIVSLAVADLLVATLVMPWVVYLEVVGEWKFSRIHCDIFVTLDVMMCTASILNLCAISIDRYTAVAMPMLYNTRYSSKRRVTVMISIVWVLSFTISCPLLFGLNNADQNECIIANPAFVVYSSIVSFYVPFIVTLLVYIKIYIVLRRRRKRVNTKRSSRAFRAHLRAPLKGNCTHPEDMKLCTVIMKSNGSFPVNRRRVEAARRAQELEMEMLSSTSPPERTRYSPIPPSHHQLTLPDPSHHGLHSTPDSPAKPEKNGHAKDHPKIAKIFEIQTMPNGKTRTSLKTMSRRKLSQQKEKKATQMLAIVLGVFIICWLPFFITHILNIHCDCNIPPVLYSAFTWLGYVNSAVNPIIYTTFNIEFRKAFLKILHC

Take `CCN(CC)C(=O)c1cc(S(=O)(=O)Cc2ccccc2)c(N2CCC(c3ccccc3)CC2)cc1N(CC)CCN(C)C`: the Potency entry in assay [1], in assay [2], in [3], in [4], in assay [5] and in assay [6] was “inactive” each time. The Potency result in assay [7], in assay [8], in [9], in [10] and in [12] was “inactive” each time. The Potency in [11] is 24.1 µM (active); in assay [13], 21.4 µM (active).

For the compound `Cc1nc(Nc2ncc(C(=O)Nc3c(C)cccc3Cl)s2)cc(N2CCN(CCO)CC2)n1`, the Potency entry in assay [1], in assay [2], in assay [3], in assay [4], in [5] and in assay [6] was “inactive” throughout. The Potency entry in assay [7], in assay [14], in assay [15], in assay [9], in assay [16] and in assay [10] was “inactive” in each case. Further, the Potency result in assay [18], in assay [11], in assay [19] and in assay [13] was “inactive” in each case. For the same compound, the Potency in assay [17] was 0.841 µM (active).

Regarding `Nc1ccc([N+](=O)[O-])c(N)c1`, the Potency result in assay [1], in assay [2], in assay [3], in [4], in [5] and in assay [6] was “inactive” in each case. Moreover, the Potency result in [7], in assay [8], in [14], in assay [15], in [9] and in assay [16] was “inactive” each time. The Potency entry in assay [10], in assay [17], in assay [18], in assay [11], in assay [12] and in assay [13] was “inactive” throughout.

For the compound `CC/C=C\C/C=C\C/C=C\CCCCCCCC(=O)OC`, the Potency in assay [1] was 27.3 µM (active). Besides, the Potency result in [2], in assay [3], in [4], in [5], in [6] and in assay [15] was “inactive” throughout. Further, the Potency result in [16], in assay [10], in assay [18], in assay [19] and in [12] was “inactive” each time.

With `CCCCCCCCS(=O)C(C)Cc1ccc2c(c1)OCO2` (centres undefined), the Potency entry in assay [1], in [2], in assay [3], in assay [4], in assay [5] and in assay [6] was “inactive” throughout. In addition, the Potency result in assay [9], in [16], in assay [10], in [11], in assay [19] and in assay [12] was “inactive” throughout. In addition, in assay [13], the Potency entry is “inactive”.

For the compound `CC(CN)CC(C)(C)CCN` (centres undefined), the Potency result in assay [1], in assay [2], in [3], in assay [4], in assay [5] and in [6] was “inactive” each time. Further, the Potency result in [7], in assay [8], in [14], in assay [15], in [9] and in [17] was “inactive” each time. Further, the Potency entry in [18], in assay [12] and in [13] was “inactive” throughout. In assay [16], the Potency is 10.8 µM (active).

As for `CCCCCOc1ccccc1/C(=C\SC)n1ccnc1`, in [1], the Potency is 5.96 µM (active). For the same compound, the Potency entry in [2], in assay [3], in assay [4], in [5], in assay [6] and in assay [7] was “inactive” in each case. In addition, the Potency result in [14], in [15], in assay [9], in assay [16], in assay [10] and in assay [19] was “inactive” each time. The Potency result in assay [12] and in assay [13] was “inactive” in each case.

For the origin of these results see PubChem BioAssay (Tox21).
